One test addresses ORC1. As to the kind of experiment: pooled miR-30 sensor sort-seq; sequence = guide strand. The settings on record: shRNA.
For TAGAGGTCGCTTCATTCTGGGC, the sensor-assay potency score (higher = more potent) is -1.24.

TCATTTTTCAGATTCGTCGGTA showed a sensor-assay potency score (higher = more potent) of 0.261.

Turning to TTTTCGAAGCTGCAATTCGGGT, the sensor-assay potency score (higher = more potent) was -1.44.

For the sequence TCTCGGTGGAACAACCTTCTGT, the sensor-assay potency score (higher = more potent) was -0.225.

As for TTTACTATTACCTAGAAACCGA, the sensor-assay potency score (higher = more potent) is -0.315.

Take TAGAGTCTGAAATCTCTGCTGC: the sensor-assay potency score (higher = more potent) amounted to 0.498.

In turn, TCAATCAACACAAACTGTCCAA came in with a sensor-assay potency score (higher = more potent) of 0.619.

As to TAAGAGAGTCCAGTCTCTCTGG, the sensor-assay potency score (higher = more potent) was -0.254.

As for TACAGCAGAAACATGCAGCCTC, the sensor-assay potency score (higher = more potent) worked out at 0.436.

TTTCGATCCAACAAGGGCCTGC: the sensor-assay potency score (higher = more potent) came out at 0.15.

With TTGCACATAGACTTGGTGGGGC, the sensor-assay potency score (higher = more potent) came to 0.793.

Consider TTTGGTAGTGCAGTTTTCGATC, for which the sensor-assay potency score (higher = more potent) was -0.734.

In a further test the target is ORM2. The description is as above. The following applies: shRNA.
In the case of GTGTACATGACATCTGACCTGG, the sensor-assay potency score (higher = more potent) was -0.944.

For TTATAGAAGCACTGGTTCTGGC, the sensor-assay potency score (higher = more potent) was -0.114.

In the case of ATCAAGGTCTTGGTGTCCCTAA, the sensor-assay potency score (higher = more potent) was -0.929.

TAGAAGCACTGGTTCTGGCGGG: the sensor-assay potency score (higher = more potent) is -0.234.

Turning to TTCTTCTCATCGTCCAGGTAGG, the sensor-assay potency score (higher = more potent) was -0.591.

For the sequence TACATGACATCTGACCTGGGAA, the sensor-assay potency score (higher = more potent) was -0.156.

TGGACATTCAGGTAACTGGAGT: the sensor-assay potency score (higher = more potent) was -0.96.

With TAAGGAACAGCAGGTGAGCAAC, the sensor-assay potency score (higher = more potent) was -1.17.

Turning to TCATCGTCCAGGTAGGAACCAA, the sensor-assay potency score (higher = more potent) was -0.639.

Turning to TTATCCTTTTTCCAGTCGGTGT, the sensor-assay potency score (higher = more potent) was -1.32.

On to TGGAGTTATAGAAGCACTGGTT, for which the sensor-assay potency score (higher = more potent) is -0.607.

The sequence TGTACATGACATCTGACCTGGG showed a sensor-assay potency score (higher = more potent) of 0.548.

A further test has as its target OSBP2. The description is as above. The following applies: shRNA.
TTGGAGAACACGTAGTGCGCAG: the sensor-assay potency score (higher = more potent) was -0.163.

As for TTGACTTTGGATGAACCCTTGG, the sensor-assay potency score (higher = more potent) was -0.284.

For the sequence TTGTGAACAGTTGAGGTGCTCT, the sensor-assay potency score (higher = more potent) is -0.621.

In the case of TCTAGTACATTGTCTGCTGAGC, the sensor-assay potency score (higher = more potent) is -0.715.

Consider TACACTGTCTTCTGCTTCCCGT, for which the sensor-assay potency score (higher = more potent) is -0.671.

Consider TAAGTGGATGGCACCTAGCGGC, for which the sensor-assay potency score (higher = more potent) was -0.606.

For the sequence TAGGAGGACACAGAGAAGGCGG, the sensor-assay potency score (higher = more potent) was -0.227.

On to TTCTCTTCCTCCGAGCTGCAGC, for which the sensor-assay potency score (higher = more potent) was -0.929.

Regarding TTGATCATAGCATTGGATGTGA, the sensor-assay potency score (higher = more potent) came to 0.46.

On to ATCTAGTACATTGTCTGCTGAG, for which the sensor-assay potency score (higher = more potent) is -0.399.

For the sequence TTGCCCAGCACGAACCAGCGGC, the sensor-assay potency score (higher = more potent) is -0.788.

TTCAGTACTAAATTGAGTGCAT displayed a sensor-assay potency score (higher = more potent) of 0.314.

A further test concerns the target OSBPL11. The test is described as above. The settings on record: shRNA.
TTACACACATCTTCCTCTCTGT showed a sensor-assay potency score (higher = more potent) of 0.858.

Sequence TTCTTTACCACTTTGGTCTTGC gave a sensor-assay potency score (higher = more potent) of 0.433.

TTAAGTCTCTTTGTTGTCCTTC gave a sensor-assay potency score (higher = more potent) of 0.3.

For the sequence TACATTCTGCATAAAATCCTGA, the sensor-assay potency score (higher = more potent) was 0.486.

(Values after the OligoGym collection.)
Note: reference of the scale not given here.
